This note sets out measurements from PubChem BioAssay (Tox21).

A number with no mark means an inactive call. Records with an inconclusive call do not appear. Active and inactive are the calls of the source. Unless noted, calls come from the whole dose curve; as a rule, active = well fitted curve in the direction sought with a large enough effect in the repeat runs; inconclusive = weak or mixed curves; inactive = no such curve, though single readings can be large; an effect the other way counts as inactive or inconclusive.

A short description of experiment [1]: qHTS assay to identify small molecule antagonists of the androgen receptor (AR) signaling pathway using the MDA cell line in the presence of 0.5 nM R1881 - cell viability counter screen (AID 1259242). Note: nearly all actives have a fitted effect of over 45% in size. In a few lines:
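Viability of MDA-kb2 cells was multiplexed with the luciferase AR readout; after 16 hr with compounds and R1881 at 0.5 nM final, CellTiter-Fluor fluorescence was recorded.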

Experiment [2] has as its target Estrogen receptor (Homo sapiens) (UniProt P03372). Nature of the experiment: qHTS assay to identify small molecule antagonists of the estrogen receptor alpha (ER-alpha) signaling pathway using the BG1 cell line in the presence of 0.1 nM 17-beta-estradiol (AID 1259244). Note: nearly all actives have a fitted effect of over 50% in size. In a few lines:
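Estradiol at 0.1 nM (final) stimulates the endogenous ER-alpha of VM7Luc4E2 cells carrying an ERE-driven luciferase; compounds are co-incubated 22 h at 37C and luciferase output quantified by luminescence.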
In general terms: Quantitative high-throughput screening tests each substance at several concentrations.

The nature of experiment [3]: qHTS assay to identify small molecule HDAC inhibitors (AID 1259364). Note: potency is the fitted concentration of half-maximal effect.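 Note: wild-type HCT-116 cells with endogenous class I/II HDAC activity; nearly all actives have a fitted effect of over 45% in size.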 In short, it runs like this: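 Read-out: luminescence of HDAC-Glo I/II reagent, 30 min RT, reflecting class I/II deacetylase activity in whole HCT-116 cells pre-exposed 2 h to DMSO-dissolved compounds.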
A short description of experiment [4]: qHTS assay to identify small molecule HDAC inhibitors - cell viability counter screen (AID 1259365). Note: series mostly up to about 92 µM; nearly all actives have a fitted effect of over 50% in size. In a few lines:
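HCT-116 (wild type), 1,500 cells/well, overnight 37C/5% CO2; compound in DMSO 2hr; CellTiter-Glo 30min RT; luminescence read.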

The nature of experiment [5]: qHTS assay to identify small molecule agonists of the sonic hedgehog signaling (Shh) pathway - cell viability counter screen (AID 1259366). Note: nearly all actives have a fitted effect of over 50% in size. In short, it runs like this: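 CellTiter-Fluor fluorescence read-out, 1 hr at 37C, added after 23hr compound exposure. Cells: 3T3 Gli1-Luc, an NIH/3T3 clone with stably integrated Gli1-Luc reporter, plated 4hr before compound.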

Experiment [6] in a line: qHTS assay to identify small molecule antagonists of the sonic hedgehog signaling (Shh) pathway - cell viability counter screen (AID 1259367). Note: nearly all actives have a fitted effect of over 55% in size. In a few lines: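 After a 4 hr settling period, 3T3 Gli1-Luc cells were treated with DMSO-dissolved chemicals and conditioned medium, kept 24 hr at 37C in 5% CO2, and assayed for viability by CellTiter-Fluor fluorescence following 1 hr reagent incubation.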

Experiment [7] in a line: qHTS assay to identify small molecule agonists of the sonic hedgehog signaling (Shh) pathway (AID 1259368; calls by dose curve;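 note: NIH/3T3-derived 3T3Gli1-Luc cells carrying a stable Gli1-driven firefly luciferase reporter; series mostly up to about 92 µM; nearly all actives have a fitted effect of over 15% in size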). In a few lines: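 A Gli1 transcriptional response element controlled firefly luciferase in 3T3Gli1-Luc cells. Compounds and a positive control were added 4 hr after plating, and cells were incubated a further 24 hr at 37 C before luminescence detection.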
Experiment [8] addresses Estrogen receptor beta (Homo sapiens) (UniProt Q92731). Nature of the experiment: qHTS assay to identify small molecule agonists of the estrogen receptor beta (ER-beta) signaling pathway (AID 1259377; active = well fitted activation curve with a large enough effect in the signal ratio in the repeat runs, not every such curve was filed as active; the % refers to the signal ratio). In a few lines: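 Beta-lactamase reporter readout: fluorescence of LiveBLAzer B/G FRET substrate after 2 h at room temperature, following 16 h compound treatment of ER-beta-UAS-bla HEK293T cells at 37C in 2% charcoal-stripped FBS medium.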

Experiment [9] has the same target. Nature of the experiment: qHTS assay to identify small molecule antagonists of the estrogen receptor beta (ER-beta) signaling pathway (AID 1259378; active = well fitted inhibition curve with a large enough effect in the signal ratio in the repeat runs, not every such curve was filed as active; the % refers to the signal ratio). In a few lines:
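ER-beta-UAS-bla HEK293T (GripTite) cells in 2% charcoal-stripped FBS medium were preincubated 6 hr at 37C, dosed with compound, then stimulated with 1 nM E2 (final) for 16 hr; beta-lactamase reporter read by B/G FRET fluorescence after 2 hr substrate loading.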

Experiment [10] in a line: qHTS assay to identify small molecule agonists of the androgen receptor (AR) signaling pathway in the presence of an antagonist - cell viability counter screen (AID 1259379).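 Note: MDA-kb2 human breast cancer cells carrying an MMTV luciferase reporter; series mostly up to about 92 µM; nearly all actives have a fitted effect of over 25% in size.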 In a few lines:
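Seed MDA-kb2 at 3,000 cells/well; incubate 5 hr, 37C, 0% CO2. Add nilutamide to 3.0uM final, then pin compounds at 15 concentrations. Incubate 16 hr. Add CellTiter-Fluor at 15 hr, read fluorescence after 1 hr.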

Experiment [11] is described as follows: qHTS assay to identify small molecule agonists of the estrogen receptor beta (ER-beta) signaling pathway - cell viability counter screen (AID 1259380). Note: nearly all actives have a fitted effect of over 30% in size. Note: potency is the fitted concentration of half-maximal effect. In short, it runs like this: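 CellTiter-Glo read, 30 min RT, same wells as bla assay; cells ER-beta-UAS-bla HEK293T; 16 hr compound, 37C; medium 2% charcoal-stripped FBS.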
Experiment [12] in a line: qHTS assay to identify small molecule antagonists of the estrogen receptor beta (ER-beta) signaling pathway - cell viability counter screen (AID 1259382). Note: series mostly up to about 92 µM; nearly all actives have a fitted effect of over 55% in size. In short, it runs like this:
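In this multiplexed counter screen, cells were seeded at 2,000 per well in medium with 2% charcoal-stripped FBS and incubated 6 hr before compound and 1nM final E2 were added. Sixteen hours later, ATP-based luminescence reported viability.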

For experiment [13], the target named is Estrogen receptor (Homo sapiens) (UniProt P03372). In words: qHTS assay to identify small molecule agonists of the estrogen receptor alpha (ER-alpha) signaling pathway in the presence of an antagonist (AID 1259383; calls by dose curve; note: top concentration of the series differs between compounds; nearly all actives have a fitted effect of over 15% in size). In a few lines: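 Stably transfected VM7Luc4E2 reporter cells, kept 5 days in charcoal-stripped serum, received ICI-182,780 at 10.0nM final before compound addition. Following 22hr incubation at 37C and 5% CO2, luciferase signal was read by luminescence.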
Chain of Estrogen receptor (Homo sapiens) (P03372 whole entry, looked up): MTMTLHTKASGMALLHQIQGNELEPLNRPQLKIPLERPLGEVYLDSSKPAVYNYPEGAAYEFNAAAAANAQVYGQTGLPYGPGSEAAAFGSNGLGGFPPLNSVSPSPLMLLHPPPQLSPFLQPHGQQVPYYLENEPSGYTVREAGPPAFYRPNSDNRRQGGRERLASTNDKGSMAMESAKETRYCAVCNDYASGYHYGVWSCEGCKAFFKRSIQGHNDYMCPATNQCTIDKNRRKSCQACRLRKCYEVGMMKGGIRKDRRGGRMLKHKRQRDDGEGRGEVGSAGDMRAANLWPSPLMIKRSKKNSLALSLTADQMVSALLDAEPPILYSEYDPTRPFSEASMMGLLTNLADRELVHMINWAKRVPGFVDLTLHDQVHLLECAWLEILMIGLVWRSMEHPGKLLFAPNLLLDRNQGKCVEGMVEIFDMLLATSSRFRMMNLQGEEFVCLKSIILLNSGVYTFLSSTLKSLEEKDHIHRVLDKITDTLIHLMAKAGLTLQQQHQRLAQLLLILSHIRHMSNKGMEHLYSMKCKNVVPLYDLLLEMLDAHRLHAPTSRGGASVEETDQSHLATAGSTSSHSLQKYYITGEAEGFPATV

Experiment [14] is described as follows: qHTS assay to identify small molecule agonists or antagonists of the thyroid stimulating hormone receptor (TSHR) signaling pathway - wild type cell line counter screen (AID 1259384; calls by dose curve). In short, it runs like this:
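Wild-type HEK293 cells were plated 18 h at 37 C/5% CO2, pin-dosed with compound plus Ro20-1724 medium, held 30 min at room temperature, then given cAMP-d2 and anti-cAMP-cryptate; fluorescence was read after 1 h. Fifteen concentrations, triplicate.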

The target in experiment [15] is Thyrotropin receptor (Homo sapiens) (UniProt P16473). Nature of the experiment: qHTS assay to identify small molecule antagonists of the thyroid stimulating hormone receptor (TSHR) signaling pathway (AID 1259385; calls by dose curve; note: nearly all actives have a fitted effect of over 20% in size; note: potency is the fitted concentration of half-maximal effect). In a few lines: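 TSHR-HEK293 cells were plated and held 18 h at 37C/5% CO2, then given compound plus Ro20-1724 and stimulated with TSH at 1.5 ng/mL final. After 30 min at room temperature, cAMP was detected with cAMP-d2/anti-cAMP-cryptate (1 h) by fluorescence.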
Chain of Thyrotropin receptor (Homo sapiens) (P16473 whole entry, looked up): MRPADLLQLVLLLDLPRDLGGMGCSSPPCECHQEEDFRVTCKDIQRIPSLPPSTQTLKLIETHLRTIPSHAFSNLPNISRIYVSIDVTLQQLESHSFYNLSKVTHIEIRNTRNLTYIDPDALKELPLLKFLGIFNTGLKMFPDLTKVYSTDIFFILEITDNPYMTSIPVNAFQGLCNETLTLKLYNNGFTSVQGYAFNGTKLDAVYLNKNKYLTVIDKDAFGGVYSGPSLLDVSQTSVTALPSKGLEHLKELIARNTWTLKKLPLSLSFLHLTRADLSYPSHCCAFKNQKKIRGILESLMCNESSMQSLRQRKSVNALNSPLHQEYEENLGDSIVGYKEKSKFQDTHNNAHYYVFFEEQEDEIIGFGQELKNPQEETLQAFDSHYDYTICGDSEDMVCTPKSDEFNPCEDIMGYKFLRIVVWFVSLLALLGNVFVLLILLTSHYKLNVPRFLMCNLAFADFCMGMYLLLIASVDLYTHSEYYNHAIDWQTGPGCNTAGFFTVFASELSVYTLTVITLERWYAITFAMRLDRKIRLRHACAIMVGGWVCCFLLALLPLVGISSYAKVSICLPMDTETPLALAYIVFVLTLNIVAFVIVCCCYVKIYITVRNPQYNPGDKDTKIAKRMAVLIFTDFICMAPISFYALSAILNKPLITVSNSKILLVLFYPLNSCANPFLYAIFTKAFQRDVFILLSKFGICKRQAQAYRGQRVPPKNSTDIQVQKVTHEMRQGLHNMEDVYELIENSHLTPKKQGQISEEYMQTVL

The nature of experiment [16]: qHTS assay to identify small molecule agonists of the estrogen receptor alpha (ER-alpha) signaling pathway in the presence of an antagonist - cell viability counter screen (AID 1259386).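 Note: series mostly up to about 92 µM; cells exposed to compounds for 22 h at 37 °C before the viability read; nearly all actives have a fitted effect of over 30% in size.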 In a few lines: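 Viability counter screen using VM7Luc4E2 (full-length ER-alpha, four ERE-luciferase). The cells were treated with compounds alongside ICI-182,780 10.0nM for 22hr, and live-cell protease fluorescence was quantified with CellTiter-Fluor.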

Experiment [17] is described as follows: qHTS assay to identify small molecule antagonists of the sonic hedgehog signaling (Shh) pathway (AID 1259369; calls by dose curve; note: nearly all actives have a fitted effect of over 45% in size; note: potency is the fitted concentration of half-maximal effect). In short, it runs like this: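 For antagonist detection, the reporter line received test compounds together with conditioned medium, incubated 24hr at 37 C, 5% CO2, then luminescence was recorded following 30min room-temperature luciferase reagent incubation.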

Experiment [18] deals with Androgen receptor (Homo sapiens) (UniProt P10275). In words: qHTS assay to identify small molecule agonists of the androgen receptor (AR) signaling pathway in the presence of an antagonist (AID 1259381; calls by dose curve; note: nearly all actives have a fitted effect of over 15% in size). In short, it runs like this:
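Test compounds at 15 concentrations were incubated for 16hr with MDA-kb2 reporter cells in presence of 3.0uM nilutamide (final). Signal: ONE-Glo luciferase luminescence.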

Chain of Estrogen receptor beta (Homo sapiens) (Q92731 whole entry, looked up): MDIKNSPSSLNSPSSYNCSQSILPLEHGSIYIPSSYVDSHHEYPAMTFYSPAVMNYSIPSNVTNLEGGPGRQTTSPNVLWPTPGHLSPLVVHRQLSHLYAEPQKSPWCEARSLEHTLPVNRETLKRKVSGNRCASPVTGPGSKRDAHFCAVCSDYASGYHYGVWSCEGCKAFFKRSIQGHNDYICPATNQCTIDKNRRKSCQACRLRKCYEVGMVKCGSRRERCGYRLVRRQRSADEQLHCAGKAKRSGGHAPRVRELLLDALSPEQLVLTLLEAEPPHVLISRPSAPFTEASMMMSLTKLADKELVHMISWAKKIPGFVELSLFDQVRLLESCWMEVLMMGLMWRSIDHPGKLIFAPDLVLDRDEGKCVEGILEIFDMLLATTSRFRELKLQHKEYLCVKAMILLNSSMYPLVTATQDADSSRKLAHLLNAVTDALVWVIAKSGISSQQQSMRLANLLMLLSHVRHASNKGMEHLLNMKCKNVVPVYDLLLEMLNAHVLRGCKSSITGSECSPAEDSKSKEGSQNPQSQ
Chain of Androgen receptor (Homo sapiens) (P10275 whole entry, looked up): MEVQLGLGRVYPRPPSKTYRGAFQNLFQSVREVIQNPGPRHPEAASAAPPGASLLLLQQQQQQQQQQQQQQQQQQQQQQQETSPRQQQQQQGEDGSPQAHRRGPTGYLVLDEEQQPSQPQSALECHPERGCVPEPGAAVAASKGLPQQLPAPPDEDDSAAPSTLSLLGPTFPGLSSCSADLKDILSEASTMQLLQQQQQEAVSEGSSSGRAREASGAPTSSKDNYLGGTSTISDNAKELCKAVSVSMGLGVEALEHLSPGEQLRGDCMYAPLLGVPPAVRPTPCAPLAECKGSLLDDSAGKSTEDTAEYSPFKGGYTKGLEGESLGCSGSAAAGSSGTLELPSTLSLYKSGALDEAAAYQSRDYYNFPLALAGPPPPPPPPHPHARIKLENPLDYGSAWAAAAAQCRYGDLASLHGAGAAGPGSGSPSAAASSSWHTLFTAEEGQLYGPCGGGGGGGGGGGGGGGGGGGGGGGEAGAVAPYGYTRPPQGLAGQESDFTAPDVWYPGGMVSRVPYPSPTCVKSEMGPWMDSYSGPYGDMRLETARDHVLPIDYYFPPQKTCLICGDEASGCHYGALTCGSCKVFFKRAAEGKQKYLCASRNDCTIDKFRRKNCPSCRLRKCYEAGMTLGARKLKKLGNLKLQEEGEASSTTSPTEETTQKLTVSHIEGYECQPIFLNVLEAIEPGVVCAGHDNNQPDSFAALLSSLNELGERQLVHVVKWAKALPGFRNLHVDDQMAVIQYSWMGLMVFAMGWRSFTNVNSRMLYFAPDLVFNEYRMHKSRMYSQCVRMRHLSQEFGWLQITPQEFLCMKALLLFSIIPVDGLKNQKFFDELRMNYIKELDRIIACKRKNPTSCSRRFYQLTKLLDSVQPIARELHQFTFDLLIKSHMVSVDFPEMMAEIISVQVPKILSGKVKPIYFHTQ

Consider `CC1(C)CON(Cc2ccccc2Cl)C1=O`, for which the outcome in experiment [1], in experiment [4], in experiment [7] and in experiment [8] was inactive. Besides, the Potency result in experiment [2], in [3], in experiment [5], in [6], in experiment [9] and in experiment [10] was “inactive” throughout. Moreover, the Potency entry in [11], in experiment [12], in experiment [13], in experiment [14], in experiment [15] and in experiment [16] was “inactive” throughout.

As for `c1cc[c]([Hg][c]2ccccc2)cc1`, the outcome in [1], in experiment [4], in [7] and in experiment [8] was inactive. Also, the Potency result in [2], in [5], in experiment [9], in experiment [10], in experiment [11] and in experiment [18] was “inactive” each time. In addition, the Potency result in [12], in experiment [14], in experiment [15] and in experiment [16] was “inactive” throughout. Besides, the Potency in [3] was 2.43 µM (active); in experiment [17], 0.545 µM (active).

`O=[N+]([O-])c1cccc2cccnc12`: the result in [1], in [4] and in [7] was inactive. The Potency result in experiment [2], in experiment [3], in [5], in experiment [17], in experiment [10] and in [11] was “inactive” in each case. Moreover, the Potency entry in [12], in experiment [13], in experiment [14], in experiment [15] and in experiment [16] was “inactive” throughout.

Turning to `COP(=S)(OC)Oc1c(Cl)cc(C)cc1Cl`, the result in experiment [1], in [4], in experiment [7] and in experiment [8] was inactive. The Potency result in experiment [2], in experiment [3], in experiment [5], in experiment [17], in experiment [9] and in experiment [10] was “inactive” each time. In addition, the Potency entry in [11], in experiment [12], in [13] and in [14] was “inactive” each time. For the same compound, in [15], the Potency is 54.5 µM (active).

With `CC(C)CP(=S)(S)CC(C)C`, the outcome in [1], in experiment [4] and in experiment [7] was inactive. Further, the Potency entry in experiment [2], in [3], in [5], in experiment [6], in [10] and in experiment [13] was “inactive” throughout. Also, the Potency entry in experiment [14] and in [15] was “inactive” throughout.

Turning to `O=C(O)C(Br)CBr` (stereo not given), the outcome in experiment [1], in [4], in [7] and in experiment [8] was inactive. Also, the Potency result in [2], in experiment [3], in experiment [5], in experiment [6], in experiment [9] and in experiment [10] was “inactive” each time. Besides, the Potency entry in experiment [11], in experiment [12], in experiment [13], in experiment [14], in [15] and in experiment [16] was “inactive” each time.

`OCCBr`: the outcome in experiment [1], in experiment [4], in experiment [7] and in experiment [8] was inactive. Besides, the Potency result in [2], in [3], in experiment [5], in [17], in [9] and in experiment [10] was “inactive” each time. Besides, the Potency entry in experiment [11], in experiment [12], in experiment [13], in [14], in experiment [15] and in [16] was “inactive” in each case.

Consider `CCC/C(=N\OCC)C1=C(O)CC(CC(C)SCC)CC1=O` (stereo not given), for which the outcome in experiment [1], in experiment [4], in experiment [7] and in experiment [8] was inactive. For the same compound, the Potency entry in experiment [2], in experiment [3], in experiment [5], in [9], in [10] and in experiment [11] was “inactive” in each case. For the same compound, the Potency entry in experiment [12], in experiment [13], in experiment [14], in experiment [15] and in experiment [16] was “inactive” throughout. In experiment [17], the Potency is 30.8 µM (active).

With `C1CCC(C2CCCCC2)CC1`, the result in experiment [1], in experiment [4], in experiment [7] and in [8] was inactive. Also, the Potency result in [2], in experiment [3], in experiment [5], in experiment [17], in experiment [9] and in [10] was “inactive” throughout. The Potency entry in experiment [13], in [14], in experiment [15] and in [16] was “inactive” each time. Besides, the Potency in experiment [11] is 38.6 µM (active).
